Unmarked numbers belong to inactive results.
Columns and labels:
Assay in all cases: log2 ratio of Biotin-Ahx-Ub-VS probe labelling (fragment/DMSO); higher = less target engagement (more negative = stronger competition), active = hit call of the paper (q ≤ 0.05, log2 ratio ≤ -1)
Conditions in all cases: compound concentration: 200 uM; treatment time: 3 h
[1] = target: T1, USP42 (UniProt Q9H9J4)
T1 sequence (whole entry): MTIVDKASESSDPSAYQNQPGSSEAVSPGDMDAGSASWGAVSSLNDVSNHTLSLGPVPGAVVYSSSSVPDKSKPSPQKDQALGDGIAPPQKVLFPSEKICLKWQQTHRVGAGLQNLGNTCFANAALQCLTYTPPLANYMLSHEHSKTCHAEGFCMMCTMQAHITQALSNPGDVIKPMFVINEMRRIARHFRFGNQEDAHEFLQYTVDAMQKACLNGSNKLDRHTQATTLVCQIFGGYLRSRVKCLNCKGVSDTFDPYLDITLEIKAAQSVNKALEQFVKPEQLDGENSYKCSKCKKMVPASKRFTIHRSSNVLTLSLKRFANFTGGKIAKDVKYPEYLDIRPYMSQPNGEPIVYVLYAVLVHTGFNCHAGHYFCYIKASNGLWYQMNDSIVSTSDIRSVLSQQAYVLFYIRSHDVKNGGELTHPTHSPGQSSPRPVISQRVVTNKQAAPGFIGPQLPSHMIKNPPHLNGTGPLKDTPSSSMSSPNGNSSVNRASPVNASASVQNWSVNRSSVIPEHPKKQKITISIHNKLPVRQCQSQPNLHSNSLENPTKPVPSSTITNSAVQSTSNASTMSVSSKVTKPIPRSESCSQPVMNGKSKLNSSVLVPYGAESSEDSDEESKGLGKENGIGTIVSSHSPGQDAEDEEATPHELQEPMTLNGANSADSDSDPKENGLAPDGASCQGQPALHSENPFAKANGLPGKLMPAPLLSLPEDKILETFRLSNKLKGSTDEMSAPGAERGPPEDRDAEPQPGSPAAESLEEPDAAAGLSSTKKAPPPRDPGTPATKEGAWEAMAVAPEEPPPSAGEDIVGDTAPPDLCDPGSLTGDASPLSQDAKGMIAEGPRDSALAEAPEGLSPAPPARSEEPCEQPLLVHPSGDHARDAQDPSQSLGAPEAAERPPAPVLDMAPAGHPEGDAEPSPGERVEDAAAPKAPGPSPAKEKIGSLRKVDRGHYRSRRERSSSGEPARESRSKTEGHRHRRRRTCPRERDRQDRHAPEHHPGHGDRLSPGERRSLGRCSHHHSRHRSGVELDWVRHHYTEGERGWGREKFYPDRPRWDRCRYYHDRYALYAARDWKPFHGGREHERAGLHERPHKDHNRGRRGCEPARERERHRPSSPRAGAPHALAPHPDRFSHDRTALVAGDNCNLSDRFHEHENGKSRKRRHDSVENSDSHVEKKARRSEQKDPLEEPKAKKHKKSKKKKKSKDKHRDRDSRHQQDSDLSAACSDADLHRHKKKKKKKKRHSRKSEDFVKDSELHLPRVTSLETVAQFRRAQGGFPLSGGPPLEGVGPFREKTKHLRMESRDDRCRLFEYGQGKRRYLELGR
In short: (§1)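 HEK293T lysate (495 µg per sample, in Tris/CHAPS/IGEPAL buffer with protease inhibitors) was exposed in triplicate for 3 h to fragment at 200 µM or to vehicle, then to Biotin-Ahx-Ub-VS at 0.5 µM final for 1 h. Labelled DUBs were enriched on NeutrAvidin, digested with LysC and trypsin, and analysed by diaPASEF LC-MS/MS. Spectronaut label-free quantities were normalised to the global median, and values are average log2 ratios of fragment over vehicle from an unpaired t-test. Only proteins with ≥2 unique peptides were used.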

[2] = target: USP46 (UniProt P62068)
Sequence of USP46 (P62068 whole entry): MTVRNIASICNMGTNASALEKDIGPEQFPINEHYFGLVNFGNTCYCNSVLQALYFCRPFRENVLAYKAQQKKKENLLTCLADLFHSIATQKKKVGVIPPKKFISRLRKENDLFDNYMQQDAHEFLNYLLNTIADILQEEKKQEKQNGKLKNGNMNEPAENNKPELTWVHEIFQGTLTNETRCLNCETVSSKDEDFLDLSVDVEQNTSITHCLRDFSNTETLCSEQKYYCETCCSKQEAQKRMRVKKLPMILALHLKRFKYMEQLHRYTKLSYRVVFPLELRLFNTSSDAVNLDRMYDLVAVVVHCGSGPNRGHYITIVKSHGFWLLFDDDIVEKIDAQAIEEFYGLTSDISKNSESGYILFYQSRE
In short: as §1

[3] = target: T2, USP47 (UniProt Q96K76)
T2 sequence (whole entry): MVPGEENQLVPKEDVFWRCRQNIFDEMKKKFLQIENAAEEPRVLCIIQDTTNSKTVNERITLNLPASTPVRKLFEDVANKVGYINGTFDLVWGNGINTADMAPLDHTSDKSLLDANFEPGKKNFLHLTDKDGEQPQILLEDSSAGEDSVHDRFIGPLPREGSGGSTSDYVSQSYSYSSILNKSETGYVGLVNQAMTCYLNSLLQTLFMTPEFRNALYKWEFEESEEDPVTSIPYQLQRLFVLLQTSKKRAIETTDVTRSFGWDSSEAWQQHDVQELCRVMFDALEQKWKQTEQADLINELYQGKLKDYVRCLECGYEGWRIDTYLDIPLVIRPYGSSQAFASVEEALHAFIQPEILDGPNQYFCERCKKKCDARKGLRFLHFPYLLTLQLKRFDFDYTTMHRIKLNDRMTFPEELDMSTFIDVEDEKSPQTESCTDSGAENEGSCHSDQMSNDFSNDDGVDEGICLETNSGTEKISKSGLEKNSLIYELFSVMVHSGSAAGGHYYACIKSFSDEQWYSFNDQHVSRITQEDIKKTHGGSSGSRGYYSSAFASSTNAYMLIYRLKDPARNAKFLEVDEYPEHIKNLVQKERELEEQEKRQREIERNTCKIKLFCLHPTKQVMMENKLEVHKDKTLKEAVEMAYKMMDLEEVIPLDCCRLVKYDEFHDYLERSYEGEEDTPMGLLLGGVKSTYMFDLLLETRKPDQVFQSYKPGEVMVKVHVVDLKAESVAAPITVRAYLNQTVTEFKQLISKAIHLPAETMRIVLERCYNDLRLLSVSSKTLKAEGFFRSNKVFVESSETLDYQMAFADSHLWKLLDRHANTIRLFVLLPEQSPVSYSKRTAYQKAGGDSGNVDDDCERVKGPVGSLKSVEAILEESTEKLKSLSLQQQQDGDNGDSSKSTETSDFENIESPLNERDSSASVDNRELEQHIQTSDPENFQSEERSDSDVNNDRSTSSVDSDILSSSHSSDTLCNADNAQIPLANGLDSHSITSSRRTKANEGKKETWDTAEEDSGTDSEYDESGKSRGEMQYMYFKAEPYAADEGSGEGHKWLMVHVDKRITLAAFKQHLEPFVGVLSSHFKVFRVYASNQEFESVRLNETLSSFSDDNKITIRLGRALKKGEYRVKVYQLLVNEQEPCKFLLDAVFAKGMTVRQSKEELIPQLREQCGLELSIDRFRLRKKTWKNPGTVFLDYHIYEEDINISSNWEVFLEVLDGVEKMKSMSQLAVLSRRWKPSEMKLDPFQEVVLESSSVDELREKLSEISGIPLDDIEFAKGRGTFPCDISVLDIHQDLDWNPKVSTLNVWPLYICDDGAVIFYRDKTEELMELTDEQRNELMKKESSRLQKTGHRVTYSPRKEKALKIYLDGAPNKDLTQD
In short: as §1

[4] = target: T3, USP48 (UniProt Q86UV5)
T3 sequence (whole entry): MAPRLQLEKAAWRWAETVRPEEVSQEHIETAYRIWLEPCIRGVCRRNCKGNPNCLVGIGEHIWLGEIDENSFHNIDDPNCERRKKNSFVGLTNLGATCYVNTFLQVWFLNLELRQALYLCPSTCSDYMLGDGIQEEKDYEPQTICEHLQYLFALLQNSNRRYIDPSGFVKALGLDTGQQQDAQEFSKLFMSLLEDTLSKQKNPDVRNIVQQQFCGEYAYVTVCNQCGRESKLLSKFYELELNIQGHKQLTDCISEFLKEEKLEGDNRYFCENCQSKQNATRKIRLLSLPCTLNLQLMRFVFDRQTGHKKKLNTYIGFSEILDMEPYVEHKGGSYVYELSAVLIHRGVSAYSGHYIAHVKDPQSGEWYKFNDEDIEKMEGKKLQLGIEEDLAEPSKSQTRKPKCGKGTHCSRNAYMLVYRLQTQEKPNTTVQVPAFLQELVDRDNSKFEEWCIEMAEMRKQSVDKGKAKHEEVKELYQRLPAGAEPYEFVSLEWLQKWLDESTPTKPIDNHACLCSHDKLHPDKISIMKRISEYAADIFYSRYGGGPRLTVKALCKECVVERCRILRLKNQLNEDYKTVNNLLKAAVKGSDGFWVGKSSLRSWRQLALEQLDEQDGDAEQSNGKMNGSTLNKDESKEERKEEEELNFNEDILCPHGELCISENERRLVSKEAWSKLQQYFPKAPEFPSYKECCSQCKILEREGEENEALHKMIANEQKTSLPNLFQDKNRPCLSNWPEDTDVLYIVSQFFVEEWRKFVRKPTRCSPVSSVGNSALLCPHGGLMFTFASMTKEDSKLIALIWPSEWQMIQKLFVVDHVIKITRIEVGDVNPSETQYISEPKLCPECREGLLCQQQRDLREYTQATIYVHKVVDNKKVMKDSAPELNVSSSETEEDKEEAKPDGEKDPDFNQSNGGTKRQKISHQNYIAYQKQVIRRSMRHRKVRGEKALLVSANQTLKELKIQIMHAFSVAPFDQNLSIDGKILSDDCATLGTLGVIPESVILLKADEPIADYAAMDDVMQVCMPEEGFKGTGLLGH
In short: as §1

[5] = target: T4, USP5 (UniProt P45974)
T4 sequence (whole entry): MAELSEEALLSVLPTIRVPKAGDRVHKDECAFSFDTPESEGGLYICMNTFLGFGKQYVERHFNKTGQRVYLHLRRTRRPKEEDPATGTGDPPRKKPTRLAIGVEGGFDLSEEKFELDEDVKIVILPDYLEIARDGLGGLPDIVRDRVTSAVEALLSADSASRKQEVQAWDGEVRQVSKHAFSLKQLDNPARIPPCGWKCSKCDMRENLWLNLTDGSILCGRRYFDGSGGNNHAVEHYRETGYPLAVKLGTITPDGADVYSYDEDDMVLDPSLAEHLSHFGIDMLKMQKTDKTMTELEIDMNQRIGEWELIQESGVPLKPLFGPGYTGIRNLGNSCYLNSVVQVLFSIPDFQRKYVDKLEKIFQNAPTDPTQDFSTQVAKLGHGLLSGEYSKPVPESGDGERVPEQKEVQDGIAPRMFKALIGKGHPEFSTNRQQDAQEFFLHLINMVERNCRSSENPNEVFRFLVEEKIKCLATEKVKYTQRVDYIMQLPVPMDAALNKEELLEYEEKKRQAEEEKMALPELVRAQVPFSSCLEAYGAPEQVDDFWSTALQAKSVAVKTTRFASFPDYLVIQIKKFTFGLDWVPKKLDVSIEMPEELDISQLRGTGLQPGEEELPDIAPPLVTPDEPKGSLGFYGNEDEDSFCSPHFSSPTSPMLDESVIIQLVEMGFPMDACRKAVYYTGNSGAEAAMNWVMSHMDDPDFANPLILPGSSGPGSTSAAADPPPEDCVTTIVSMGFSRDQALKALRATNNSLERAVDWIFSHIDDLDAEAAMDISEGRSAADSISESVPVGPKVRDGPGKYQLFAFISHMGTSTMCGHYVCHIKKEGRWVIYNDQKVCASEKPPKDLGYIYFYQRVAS
In short: as §1

[6] = target: USP54 (UniProt Q70EL1)
Sequence of USP54 (Q70EL1 whole entry): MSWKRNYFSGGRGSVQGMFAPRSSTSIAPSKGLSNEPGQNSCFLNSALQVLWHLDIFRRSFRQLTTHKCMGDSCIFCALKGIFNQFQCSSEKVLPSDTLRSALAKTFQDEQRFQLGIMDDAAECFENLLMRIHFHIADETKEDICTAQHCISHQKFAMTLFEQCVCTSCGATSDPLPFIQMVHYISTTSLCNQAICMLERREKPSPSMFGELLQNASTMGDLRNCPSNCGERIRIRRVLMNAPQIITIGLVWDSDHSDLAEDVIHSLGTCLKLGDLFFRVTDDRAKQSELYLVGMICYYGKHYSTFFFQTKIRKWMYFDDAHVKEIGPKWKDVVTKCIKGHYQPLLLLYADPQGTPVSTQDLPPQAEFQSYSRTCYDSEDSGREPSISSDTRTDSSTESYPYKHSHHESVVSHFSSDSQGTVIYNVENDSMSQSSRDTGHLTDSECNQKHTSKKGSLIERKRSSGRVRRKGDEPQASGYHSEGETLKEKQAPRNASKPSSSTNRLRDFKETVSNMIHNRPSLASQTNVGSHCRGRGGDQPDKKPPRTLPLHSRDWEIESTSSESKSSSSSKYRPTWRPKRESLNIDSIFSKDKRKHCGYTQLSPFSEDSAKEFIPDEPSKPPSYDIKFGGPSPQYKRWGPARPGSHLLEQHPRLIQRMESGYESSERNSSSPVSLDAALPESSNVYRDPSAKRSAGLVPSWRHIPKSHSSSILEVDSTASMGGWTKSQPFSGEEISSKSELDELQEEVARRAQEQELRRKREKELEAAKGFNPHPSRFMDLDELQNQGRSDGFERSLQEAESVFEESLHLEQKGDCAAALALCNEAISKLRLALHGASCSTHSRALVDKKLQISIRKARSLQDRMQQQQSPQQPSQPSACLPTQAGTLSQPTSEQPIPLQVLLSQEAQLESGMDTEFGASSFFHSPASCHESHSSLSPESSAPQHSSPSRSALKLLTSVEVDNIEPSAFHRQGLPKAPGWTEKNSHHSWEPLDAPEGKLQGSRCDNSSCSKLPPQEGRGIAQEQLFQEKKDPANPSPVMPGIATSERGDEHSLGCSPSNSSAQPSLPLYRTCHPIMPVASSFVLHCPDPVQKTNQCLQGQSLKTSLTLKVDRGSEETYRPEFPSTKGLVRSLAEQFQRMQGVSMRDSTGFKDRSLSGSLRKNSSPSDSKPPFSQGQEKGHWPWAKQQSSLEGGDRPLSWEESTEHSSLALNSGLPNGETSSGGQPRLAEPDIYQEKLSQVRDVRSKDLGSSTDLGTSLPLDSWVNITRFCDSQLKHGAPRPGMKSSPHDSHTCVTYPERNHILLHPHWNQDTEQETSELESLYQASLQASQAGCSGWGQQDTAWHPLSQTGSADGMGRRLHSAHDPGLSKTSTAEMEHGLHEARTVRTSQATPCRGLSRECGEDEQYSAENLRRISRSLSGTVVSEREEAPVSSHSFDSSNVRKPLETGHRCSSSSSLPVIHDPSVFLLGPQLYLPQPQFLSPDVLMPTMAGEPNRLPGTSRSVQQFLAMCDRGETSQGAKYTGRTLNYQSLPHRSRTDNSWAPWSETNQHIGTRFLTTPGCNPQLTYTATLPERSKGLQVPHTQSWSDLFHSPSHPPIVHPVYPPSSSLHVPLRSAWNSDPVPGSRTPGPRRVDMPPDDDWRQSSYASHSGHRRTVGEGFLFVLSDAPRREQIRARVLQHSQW
In short: as §1

[7] = target: USP7 (UniProt Q93009)
Sequence of USP7 (Q93009 whole entry, looked up): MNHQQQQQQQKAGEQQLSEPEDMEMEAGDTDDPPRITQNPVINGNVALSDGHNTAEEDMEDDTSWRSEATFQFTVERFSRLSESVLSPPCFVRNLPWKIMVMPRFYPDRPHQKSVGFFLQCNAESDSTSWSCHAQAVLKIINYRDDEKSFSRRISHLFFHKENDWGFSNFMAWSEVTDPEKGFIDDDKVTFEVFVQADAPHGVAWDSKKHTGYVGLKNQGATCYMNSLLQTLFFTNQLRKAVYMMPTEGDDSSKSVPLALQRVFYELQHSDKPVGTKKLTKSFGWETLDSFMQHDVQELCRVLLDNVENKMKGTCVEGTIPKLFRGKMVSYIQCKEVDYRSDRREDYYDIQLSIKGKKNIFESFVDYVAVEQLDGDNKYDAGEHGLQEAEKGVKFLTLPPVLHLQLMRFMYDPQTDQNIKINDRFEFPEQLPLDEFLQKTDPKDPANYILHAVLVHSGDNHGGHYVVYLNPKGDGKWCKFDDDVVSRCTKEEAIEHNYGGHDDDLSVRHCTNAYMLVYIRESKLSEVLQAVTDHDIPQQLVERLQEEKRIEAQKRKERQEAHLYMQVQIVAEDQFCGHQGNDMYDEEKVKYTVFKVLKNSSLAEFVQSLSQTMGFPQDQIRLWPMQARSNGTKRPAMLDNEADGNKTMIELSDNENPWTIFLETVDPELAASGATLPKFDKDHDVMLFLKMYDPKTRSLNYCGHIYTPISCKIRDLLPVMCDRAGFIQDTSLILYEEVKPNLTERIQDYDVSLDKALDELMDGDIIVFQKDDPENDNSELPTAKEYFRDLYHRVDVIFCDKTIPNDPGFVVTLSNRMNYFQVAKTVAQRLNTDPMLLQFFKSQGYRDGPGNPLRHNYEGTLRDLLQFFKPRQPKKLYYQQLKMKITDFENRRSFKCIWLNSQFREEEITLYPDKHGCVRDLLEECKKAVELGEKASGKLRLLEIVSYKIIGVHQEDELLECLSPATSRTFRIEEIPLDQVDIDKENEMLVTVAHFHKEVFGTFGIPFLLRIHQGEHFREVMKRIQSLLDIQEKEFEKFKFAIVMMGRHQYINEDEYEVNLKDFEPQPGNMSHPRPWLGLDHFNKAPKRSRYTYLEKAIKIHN
In short: as §1

[8] = target: T5, USP8 (UniProt P40818)
T5 sequence (whole entry): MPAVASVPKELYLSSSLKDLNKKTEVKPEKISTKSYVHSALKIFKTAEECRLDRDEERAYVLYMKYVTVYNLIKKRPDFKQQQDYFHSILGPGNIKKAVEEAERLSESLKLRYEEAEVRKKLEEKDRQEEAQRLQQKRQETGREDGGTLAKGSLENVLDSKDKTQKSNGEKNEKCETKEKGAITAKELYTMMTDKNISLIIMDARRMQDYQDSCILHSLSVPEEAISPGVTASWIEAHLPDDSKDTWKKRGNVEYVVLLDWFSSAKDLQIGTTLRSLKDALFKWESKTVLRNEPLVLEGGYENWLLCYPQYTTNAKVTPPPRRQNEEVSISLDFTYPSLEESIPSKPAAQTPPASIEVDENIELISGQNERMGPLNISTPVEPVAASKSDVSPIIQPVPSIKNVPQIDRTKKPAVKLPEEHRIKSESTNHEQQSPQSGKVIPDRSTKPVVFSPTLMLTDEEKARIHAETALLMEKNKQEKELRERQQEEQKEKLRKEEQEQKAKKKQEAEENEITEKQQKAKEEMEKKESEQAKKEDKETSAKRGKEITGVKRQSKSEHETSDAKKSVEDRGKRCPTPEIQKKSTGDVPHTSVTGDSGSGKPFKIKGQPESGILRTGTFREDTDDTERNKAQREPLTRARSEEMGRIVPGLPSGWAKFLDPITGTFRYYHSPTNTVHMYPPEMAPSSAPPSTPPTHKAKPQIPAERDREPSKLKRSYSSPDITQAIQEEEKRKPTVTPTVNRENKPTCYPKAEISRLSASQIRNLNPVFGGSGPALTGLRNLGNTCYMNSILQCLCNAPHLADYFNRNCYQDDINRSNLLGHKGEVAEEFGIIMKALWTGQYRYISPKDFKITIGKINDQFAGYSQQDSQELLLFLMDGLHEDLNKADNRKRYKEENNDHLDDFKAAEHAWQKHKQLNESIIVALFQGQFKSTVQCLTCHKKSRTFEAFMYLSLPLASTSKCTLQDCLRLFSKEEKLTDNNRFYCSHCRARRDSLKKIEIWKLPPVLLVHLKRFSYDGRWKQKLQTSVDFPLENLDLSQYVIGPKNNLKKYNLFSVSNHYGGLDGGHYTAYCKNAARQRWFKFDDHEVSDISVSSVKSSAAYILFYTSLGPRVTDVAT
In short: as §1

O=C(CCl)N1CCc2sccc2C1
log2 ratio of Biotin-Ahx-Ub-VS probe labelling [1]: 0.32
log2 ratio of Biotin-Ahx-Ub-VS probe labelling [2]: -0.578
log2 ratio of Biotin-Ahx-Ub-VS probe labelling [3]: -0.774
log2 ratio of Biotin-Ahx-Ub-VS probe labelling [4]: -0.677
log2 ratio of Biotin-Ahx-Ub-VS probe labelling [5]: -0.108
log2 ratio of Biotin-Ahx-Ub-VS probe labelling [6]: -0.356
log2 ratio of Biotin-Ahx-Ub-VS probe labelling [7]: -1.34 (active)
log2 ratio of Biotin-Ahx-Ub-VS probe labelling [8]: 0.015
